Experimental data published in paper PMC9911399, “Two distinct binding modes provide the RNA-binding protein RbFox with extraordinary sequence specificity”.
Residue numbers refer to the chain shown, from its start. Whole data set: some 16,000 sequences, median “ka relative to ugcaugu” near 0.0091, cut for the highest 2% near 0.032. For the sample, the highest values were picked, then their nearest neighbours and some sequences at random.

T1: RBFOX1 RRM (Homo sapiens, UniProt Q9NWB1 109-208)
T1 sequence: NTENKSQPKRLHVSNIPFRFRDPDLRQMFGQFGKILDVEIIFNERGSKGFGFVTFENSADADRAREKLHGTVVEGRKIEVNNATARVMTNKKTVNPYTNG

B1: GACCAGC (DNA:RNA)
RNA: GGGAGACCGGAAUUCAGAUUGUCCGACCAGCUUAAAUCCCGUCGUAGCCACCA
DNA 1: CAATCTGAATTCCGGTCTCCC
DNA 2: TGGTGGCTACGACGGGATT
B2: GGGGUCA (DNA:RNA)
RNA: B1 RNA with A26G, C27G, C28G, A29U, G30C, C31A
DNA 1: CAATCTGAATTCCGGTCTCCC
DNA 2: TGGTGGCTACGACGGGATT
B3: AGGUCAC (DNA:RNA)
RNA: B1 RNA with G25A, A26G, C27G, C28U, A29C, G30A
DNA 1: CAATCTGAATTCCGGTCTCCC
DNA 2: TGGTGGCTACGACGGGATT
B4: CCUAGCG (DNA:RNA)
RNA: GGGAGACCGGAAUUCAGAUUGUCCCCUAGCGUUAAAUCCCGUCGUAGCCACCA
DNA 1: CAATCTGAATTCCGGTCTCCC
DNA 2: TGGTGGCTACGACGGGATT
B5: GAAUCAG (DNA:RNA)
RNA: B1 RNA with C27A, C28U, A29C, G30A, C31G
DNA 1: CAATCTGAATTCCGGTCTCCC
DNA 2: TGGTGGCTACGACGGGATT
B6: UUGAAGG (DNA:RNA)
RNA: B4 RNA with C25U, C26U, U27G, G29A, C30G
DNA 1: CAATCTGAATTCCGGTCTCCC
DNA 2: TGGTGGCTACGACGGGATT
B7: CUUACUA (DNA:RNA)
RNA: B4 RNA with C26U, G29C, C30U, G31A
DNA 1: CAATCTGAATTCCGGTCTCCC
DNA 2: TGGTGGCTACGACGGGATT
B8: UCUCGCU (DNA:RNA)
RNA: B4 RNA with C25U, A28C, G31U
DNA 1: CAATCTGAATTCCGGTCTCCC
DNA 2: TGGTGGCTACGACGGGATT
B9: GCGGUUG (DNA:RNA)
RNA: B4 RNA with C25G, U27G, A28G, G29U, C30U
DNA 1: CAATCTGAATTCCGGTCTCCC
DNA 2: TGGTGGCTACGACGGGATT
B10: GCGGCGG (DNA:RNA)
RNA: B4 RNA with C25G, U27G, A28G, G29C, C30G
DNA 1: CAATCTGAATTCCGGTCTCCC
DNA 2: TGGTGGCTACGACGGGATT
B11: CGCGGAU (DNA:RNA)
RNA: B4 RNA with C26G, U27C, A28G, C30A, G31U
DNA 1: CAATCTGAATTCCGGTCTCCC
DNA 2: TGGTGGCTACGACGGGATT
B12: GCGGGAU (DNA:RNA)
RNA: B4 RNA with C25G, U27G, A28G, C30A, G31U
DNA 1: CAATCTGAATTCCGGTCTCCC
DNA 2: TGGTGGCTACGACGGGATT
B13: GCGGUUC (DNA:RNA)
RNA: B1 RNA with A26C, C27G, C28G, A29U, G30U
DNA 1: CAATCTGAATTCCGGTCTCCC
DNA 2: TGGTGGCTACGACGGGATT
B14: GGGAGAU (DNA:RNA)
RNA: B4 RNA with C25G, C26G, U27G, C30A, G31U
DNA 1: CAATCTGAATTCCGGTCTCCC
DNA 2: TGGTGGCTACGACGGGATT
B15: GCGGAUU (DNA:RNA)
RNA: B1 RNA with A26C, C27G, C28G, G30U, C31U
DNA 1: CAATCTGAATTCCGGTCTCCC
DNA 2: TGGTGGCTACGACGGGATT
B16: GGGGAUU (DNA:RNA)
RNA: B1 RNA with A26G, C27G, C28G, G30U, C31U
DNA 1: CAATCTGAATTCCGGTCTCCC
DNA 2: TGGTGGCTACGACGGGATT
B17: GGAGAUU (DNA:RNA)
RNA: B1 RNA with A26G, C27A, C28G, G30U, C31U
DNA 1: CAATCTGAATTCCGGTCTCCC
DNA 2: TGGTGGCTACGACGGGATT
B18: CGGGGAU (DNA:RNA)
RNA: B4 RNA with C26G, U27G, A28G, C30A, G31U
DNA 1: CAATCTGAATTCCGGTCTCCC
DNA 2: TGGTGGCTACGACGGGATT
B19: GGGGGAU (DNA:RNA)
RNA: B4 RNA with C25G, C26G, U27G, A28G, C30A, G31U
DNA 1: CAATCTGAATTCCGGTCTCCC
DNA 2: TGGTGGCTACGACGGGATT
B20: GGGAAUU (DNA:RNA)
RNA: B1 RNA with A26G, C27G, C28A, G30U, C31U
DNA 1: CAATCTGAATTCCGGTCTCCC
DNA 2: TGGTGGCTACGACGGGATT
B21: AUUGUUU (DNA:RNA)
RNA: B4 RNA with C25A, C26U, A28G, G29U, C30U, G31U
DNA 1: CAATCTGAATTCCGGTCTCCC
DNA 2: TGGTGGCTACGACGGGATT
B22: GUUCAGC (DNA:RNA)
RNA: B1 RNA with A26U, C27U
DNA 1: CAATCTGAATTCCGGTCTCCC
DNA 2: TGGTGGCTACGACGGGATT
B23: AAUAUGG (DNA:RNA)
RNA: B4 RNA with C25A, C26A, G29U, C30G
DNA 1: CAATCTGAATTCCGGTCTCCC
DNA 2: TGGTGGCTACGACGGGATT
B24: CGCGAUU (DNA:RNA)
RNA: B1 RNA with G25C, A26G, C28G, G30U, C31U
DNA 1: CAATCTGAATTCCGGTCTCCC
DNA 2: TGGTGGCTACGACGGGATT
B25: UAUGUGA (DNA:RNA)
RNA: B1 RNA with G25U, C27U, C28G, A29U, C31A
DNA 1: CAATCTGAATTCCGGTCTCCC
DNA 2: TGGTGGCTACGACGGGATT
B26: GUAUUGA (DNA:RNA)
RNA: B1 RNA with A26U, C27A, C28U, A29U, C31A
DNA 1: CAATCTGAATTCCGGTCTCCC
DNA 2: TGGTGGCTACGACGGGATT
B27: ACGGAUU (DNA:RNA)
RNA: B4 RNA with C25A, U27G, A28G, G29A, C30U, G31U
DNA 1: CAATCTGAATTCCGGTCTCCC
DNA 2: TGGTGGCTACGACGGGATT
B28: GGGCGUU (DNA:RNA)
RNA: B1 RNA with A26G, C27G, A29G, G30U, C31U
DNA 1: CAATCTGAATTCCGGTCTCCC
DNA 2: TGGTGGCTACGACGGGATT
B29: GUUAAAU (DNA:RNA)
RNA: B4 RNA with C25G, C26U, G29A, C30A, G31U
DNA 1: CAATCTGAATTCCGGTCTCCC
DNA 2: TGGTGGCTACGACGGGATT
B30: GGGAUUU (DNA:RNA)
RNA: B4 RNA with C25G, C26G, U27G, G29U, C30U, G31U
DNA 1: CAATCTGAATTCCGGTCTCCC
DNA 2: TGGTGGCTACGACGGGATT
B31: GGGGAAU (DNA:RNA)
RNA: B1 RNA with A26G, C27G, C28G, G30A, C31U
DNA 1: CAATCTGAATTCCGGTCTCCC
DNA 2: TGGTGGCTACGACGGGATT
B32: GGGAAAU (DNA:RNA)
RNA: B1 RNA with A26G, C27G, C28A, G30A, C31U
DNA 1: CAATCTGAATTCCGGTCTCCC
DNA 2: TGGTGGCTACGACGGGATT
B33: CGGGAUU (DNA:RNA)
RNA: B4 RNA with C26G, U27G, A28G, G29A, C30U, G31U
DNA 1: CAATCTGAATTCCGGTCTCCC
DNA 2: TGGTGGCTACGACGGGATT
B34: GGAUUUU (DNA:RNA)
RNA: B1 RNA with A26G, C27A, C28U, A29U, G30U, C31U
DNA 1: CAATCTGAATTCCGGTCTCCC
DNA 2: TGGTGGCTACGACGGGATT
B35: CGGGCGU (DNA:RNA)
RNA: B4 RNA with C26G, U27G, A28G, G29C, C30G, G31U
DNA 1: CAATCTGAATTCCGGTCTCCC
DNA 2: TGGTGGCTACGACGGGATT
B36: GGGGCGU (DNA:RNA)
RNA: B1 RNA with A26G, C27G, C28G, A29C, C31U
DNA 1: CAATCTGAATTCCGGTCTCCC
DNA 2: TGGTGGCTACGACGGGATT

What follows are binders tested against T1, RBFOX1 RRM (assay: EMSA; HiTS-Eq, 1 nM pool, 10 min; buffer printed only for the single-RNA assays: 10 mM Tris pH 7.5, 150 mM NaCl, 3.4 mM EDTA, 0.001% NP-40, 30 C). Details: tags: His6 N-terminal (pET28a); label: 5' 32P.
Procedure, shortened: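 Relative association constants, normalised to the cognate motif, were derived by comparing read counts of each RNA species with those of the control reaction. The RNA sequenced was the free fraction, separated by 8% native PAGE after a 10 min equilibration in 50 µL of 1 nM 5′-radiolabelled RNA (7 randomized nucleotides) with increasing concentrations of purified wild-type or mutant RbFox RRM.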

Binder	binding signal
B1	0.00826 KA relative to UGCAUGU
B2	0.0251 KA relative to UGCAUGU
B3	0.0109 KA relative to UGCAUGU
B4	0.00608 KA relative to UGCAUGU
B5	0.00941 KA relative to UGCAUGU
B6	0.0111 KA relative to UGCAUGU
B7	0.00319 KA relative to UGCAUGU
B8	0.0104 KA relative to UGCAUGU
B9	0.0329 KA relative to UGCAUGU
B10	0.0288 KA relative to UGCAUGU
B11	0.0187 KA relative to UGCAUGU
B12	0.0486 KA relative to UGCAUGU
B13	0.0202 KA relative to UGCAUGU
B14	0.0316 KA relative to UGCAUGU
B15	0.0163 KA relative to UGCAUGU
B16	0.038 KA relative to UGCAUGU
B17	0.0219 KA relative to UGCAUGU
B18	0.0184 KA relative to UGCAUGU

Binder	binding signal
B19	0.0252 KA relative to UGCAUGU
B20	0.0335 KA relative to UGCAUGU
B21	0.0146 KA relative to UGCAUGU
B22	0.0147 KA relative to UGCAUGU
B23	0.00711 KA relative to UGCAUGU
B24	0.0158 KA relative to UGCAUGU
B25	0.0133 KA relative to UGCAUGU
B26	0.0118 KA relative to UGCAUGU
B27	0.00809 KA relative to UGCAUGU
B28	0.0253 KA relative to UGCAUGU
B29	0.00766 KA relative to UGCAUGU
B30	0.0372 KA relative to UGCAUGU
B31	0.0354 KA relative to UGCAUGU
B32	0.0288 KA relative to UGCAUGU
B33	0.03 KA relative to UGCAUGU
B34	0.0184 KA relative to UGCAUGU
B35	0.029 KA relative to UGCAUGU
B36	0.0374 KA relative to UGCAUGU
